TDP1 inh: inhibitors of human tyrosyl-DNA phosphodiesterase TDP1; Q9NUW8; recombinant TDP1, AlphaScreen DNA substrate cleavage; Potency, µM (series often up to 130 µM), for inactives: top-dose activity change, negative = inhibition, most hits filed as inhibitors; 350,000 compounds, 0.28% hits; AID 485290; also: potency is read from the fitted curve at half-maximal effect; % is scaled to controls: 0 for no effect and ±100 for the full control effect; nearly all actives have a fitted effect of over 40% in size
Target sequence (Q9NUW8 whole entry, looked up): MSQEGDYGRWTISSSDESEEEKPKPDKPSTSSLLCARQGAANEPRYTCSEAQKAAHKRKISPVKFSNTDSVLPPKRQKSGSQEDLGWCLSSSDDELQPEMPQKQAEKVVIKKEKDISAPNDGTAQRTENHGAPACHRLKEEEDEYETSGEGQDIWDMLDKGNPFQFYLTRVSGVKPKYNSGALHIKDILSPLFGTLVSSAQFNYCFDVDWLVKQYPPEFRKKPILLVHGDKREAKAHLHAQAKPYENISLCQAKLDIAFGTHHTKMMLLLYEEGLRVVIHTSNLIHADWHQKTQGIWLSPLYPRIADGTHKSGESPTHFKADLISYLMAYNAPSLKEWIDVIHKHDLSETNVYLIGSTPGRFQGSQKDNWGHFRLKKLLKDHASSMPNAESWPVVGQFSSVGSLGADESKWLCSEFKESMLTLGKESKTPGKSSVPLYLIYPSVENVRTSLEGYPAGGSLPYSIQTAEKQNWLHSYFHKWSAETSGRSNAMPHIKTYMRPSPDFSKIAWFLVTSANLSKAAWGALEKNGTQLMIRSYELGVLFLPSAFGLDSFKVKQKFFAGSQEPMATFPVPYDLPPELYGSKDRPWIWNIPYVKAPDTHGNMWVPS
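Steps: enzyme plus compound, 15 min RT; add biotin/phosphotyrosine-FITC oligonucleotide (15 nM final), react 5 min; add donor/acceptor beads (10 ug/ml final), 10 min; read AlphaScreen. Tdp1 at 1 nM final.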
DT40 TDP1 CPT: growth inhibition of DT40 Tdp1-/-;hTDP1 cells with camptothecin (screen for TDP1 inhibitors); chicken DT40 Tdp1-/-;hTDP1 cells + 20 nM CPT, ATP luminescence, 48 h; Potency, µM (top dose mostly 46.2 µM), without a hit: top-dose activity change, negative = growth inhibition, most hits filed as inhibitors; 420,000 compounds, 12% hits; AID 686979; also: potency is read from the fitted curve at half-maximal effect; % is scaled to controls: 0 for no effect and ±100 for the full control effect; nearly all actives have a fitted effect of over 55% in size
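Chicken DT40 Tdp1-/- cells complemented with human TDP1, 400 cells/well, exposed to compounds plus 20 nM camptothecin for at least 48 h at 37 C; viability read as ATP content by CellTiter-Glo luminescence.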
DT40 TDP1 no CPT: qHTS for Inhibitors of human tyrosyl-DNA phosphodiesterase 1 (TDP1): qHTS in cells in absence of CPT. Potency, µM (highest dose often 46.2 µM), for inactives: at the highest dose activity change, negative = growth inhibition, usual class: inhibitors. 420,000 compounds, 15% hits. DT40 Tdp1-/- hTDP1 cells, no CPT, ATP luminescence, 48 h. AID 686978, 2013; also: potency is read from the fitted curve at half-maximal effect; % is scaled to controls: 0 for no effect and ±100 for the full control effect; nearly all actives have a fitted effect of over 55% in size
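Readout: luminescence from CellTiter-Glo after 30 min in the dark at RT. Cells: DT40 Tdp1-/- with stable hTDP1, 400/well. Exposure: compounds alone, ≥48 hr, 37 °C.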
HepG2 tox: HepG2 cytotoxicity, counter-screen for TGF-b inhibitors | HepG2 CAGA-GFP viability, ATP luminescence, 18 h | Potency, µM (doses to about 46.1 µM), for the others: at the top dose activity change, negative = cytotoxicity, usual class: cytotoxic | AID 588856 | 410,000 compounds, 0.76% hits; also: potency is read from the fitted curve at half-maximal effect
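CellTiter-Glo luminescence gave cytotoxicity after 18 hours at 37 degrees C. The cells were HepG2 CAGA-GFP in 1% FBS DMEM, stimulated with 500 pg/mL TGF-beta after compound addition. %Activity was normalised to no-cell wells (complete cell-killing) and DMSO (no toxicity), and curves were fitted and classified.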
IL1B secr inh: inflammasome signaling inhibition, IL-1 beta readout | THP-1 LPS/ATP IL-1B secretion, AlphaLISA, 16 h; hits give low values | activity change, % at 57.5 µM | 360,000 compounds, 4.7% hits | AID 743279; in the data active = activity change below about -50%; inconclusive = mostly about -30% to -49%; also: % is scaled to controls: 0 for no effect and ±100 for the full control effect
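Secreted IL-1B measured by AlphaLISA bead assay after 16 h compound exposure of THP-1 cells; compounds (final up to 57.5 uM) added 1 h before LPS (250 ng/mL) and ATP (1.25 mM) stimulation; lower signal means less secretion.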
TGFb SMAD3 inh: inhibitors of TGF-b signaling | HepG2 CAGA-GFP TGF-b/SMAD3 reporter, GFP fluorescence, 18 h; TGF-beta stimulated, 500 pg/mL final | 410,000 compounds, 1.2% hits | Potency, µM (doses to about 46.1 µM), for inactives: top-dose activity, negative = inhibition, actives largely listed as inhibitors; also: potency is read from the fitted curve at half-maximal effect; % is scaled to controls: 0 for no effect and ±100 for the full control effect; nearly all actives have a fitted effect of over 65% in size
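HEPG2 CAGA-GFP, 1000 cells/well; 2 h settle, 37 C; cpd via pin tool; TGF-b 500 pg/mL final; 18 h, 37 C; GFP imaging ex488/em500-530; %Activity normalised to -TGF-b and +DMSO controls; CRC fit, curve class.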
* hit, by the source's call; i = inactive; ? = inconclusive; / = no result given; [ ] = another dose, or the depositor's remark. Compounds with a hit are over-represented: about 18% of the library has one in this group of screens. Unless noted, calls follow the shape of the dose curve; as a rule, active = well fitted curve in the direction sought with a large enough effect; inconclusive = small, poorly fitted or top-dose-only effect, or another doubt; inactive = no such curve, though single readings can be large; an effect the other way counts as inactive or inconclusive.

SMILES	TDP1 inh	DT40 TDP1 CPT	DT40 TDP1 no CPT	HepG2 tox	IL1B secr inh	TGFb SMAD3 inh
COc1ccc(N(CC(=O)Nc2cc(C(=O)O)ccc2C)S(=O)(=O)c2c(C)noc2C)cc1	6.2%	4.7%	-4.8%	-2.7%	24.6	18.3%
CSc1nc(N)c2ncn([C@@H]3O[C@H](COP(=O)(O)OP(=O)(O)OP(=O)(O)O)[C@H](O)[C@H]3O)c2n1	-6.3%[56.1 µM]	/	/	/	/	/
CCc1ccc(N=c2c([N+](=O)[O-])nn(-c3ccccc3)n2O)cc1	10.9%	?	?	1.7%	-2.3	-7.8%
COc1ccc(CCNC(=O)c2ccc(Br)o2)cc1Br	/	23.1µM*	?	/	-12.0	/
CC1CN(C(=O)c2cccc(S(=O)(=O)N3CCN(c4ccccc4)CC3)c2)CC(C)O1 (stereo not given)	1.1%	14.6µM*	?	2.7%	39.8	-7.2%
COC(=O)N1[C@H](C)C=C[C@]1(Cc1ccccc1)C(=O)NCc1ccc(C)o1	6.3%	/	/	/	/	/
Cc1ccc(NC(=O)c2ccc(Cl)c(S(=O)(=O)Nc3c(C)n(C)n(-c4ccccc4)c3=O)c2)cc1Cl	-0.3%	-4.1%	-21.4%	8.3%	-16.3	-25.2%
CC1=NOC(=O)/C1=C\c1ccc(-c2cc(Cl)ccc2Cl)o1	/	?	?	-16.5%	-55.5*	-19.9%
COc1cc(C(=O)NCCN2C(=O)S/C(=C\c3ccc(F)cc3)C2=O)ccc1OCC(=O)N1CCOCC1	1.2%	16.4µM*	14.6µM*	0.0%	-0.8	2.1%
CCCN(C)C1CN(Cc2cn(CCCC(=O)OC)nn2)S(=O)(=O)C1 (stereo not given)	/	-11.6%	-9.5%	/	55.2	/
COc1cccc(C(=O)CC2c3c(c(Br)c4c(c3OC)OCO4)CCN2C)c1 (stereo not given)	-2.5%	11.2%[9.04 µM]	0.7%[9.04 µM]	/	/	/
CC(=O)Nc1cc(-c2cccc(C(=O)NCCN(C)C)c2)cn2c(-c3ccc(F)c(Cl)c3)cnc12	/	2.06µM*	1.46µM*	-44.2%	-11.4	66.8%
CC1CCC(Nc2nc3c(-c4ccc(Cl)cc4)nnn3c3ccccc23)CC1 (stereo not given)	3.8%	0.9%	-19.1%	0.6%	/	-0.4%
O=C(NNC(=S)NC(=O)c1ccccc1[N+](=O)[O-])c1ccccc1[N+](=O)[O-]	10.1%	-2.0%	-4.3%	-8.2%	-17.7	-2.0%
Cc1ccc(-n2nc3c(N4CCC(C(=O)N5CCN(C)CC5)CC4)nnc(C)c3c2C)cc1	3.7%	-20.6%	-13.2%	3.1%	-18.1	-9.2%
CCC(C)n1c(SCc2c(F)cccc2Cl)nc2ccsc2c1=O (stereo not given)	1.5%	4.11µM*	5.8µM*	-24.6%	/	-2.4%
COc1ncnc2c1sc1nc(-c3ccccc3)c3c(c12)CCCC3	0.6%	?	-15.3%	-0.4%	17.9	5.3%
c1ccc(COc2ncnc3c2ncn3CCCNCCN2CCOCC2)cc1	/	33.5%	4.1%	-0.5%	13.8	35.1%
CCC(C)(C)n1nnnc1CN(Cc1ccco1)Cc1cc2cc3c(cc2[nH]c1=O)OCO3	0.0%	20.6µM*	16.4µM*	6.7%	?	-1.2%
NNC(=O)c1[nH]c2ccccc2c1-c1ccccc1	/	?	14.6µM*	-5.6%	23.6	?
COc1cc2c(cc1OC)C(c1ccc(F)cc1)N(c1cccc(C#N)c1)C(=O)C2 (stereo not given)	-3.7%	14.6µM*	?	-1.4%	/	13.3%
Cc1ccc(C(C(=O)Nc2ccc3c(c2)OCO3)N(C)C(=O)Cc2c[nH]c3ccccc23)cc1 (stereo not given)	10.6%	?	-19.7%	-2.6%	-51.8*	-28.4%
Cc1cc(C)n(-c2ccc(NC(=O)C3CCCCN3C(=O)c3sccc3C)cc2)n1 (stereo not given)	3.7%	?	?	7.6%	i	-14.3%
Cc1ccc(C(=O)NNC(=S)NC(=O)c2ccccc2)cc1	/	18.4µM*	16.4µM*	-17.8%	47.5	-26.9%
Fc1cccc(-c2cncc(N3CCN(CCN4CCCC4)CC3)n2)c1	/	?	?	-10.5%	-9.1	8.4%
SMILES	TDP1 inh	DT40 TDP1 CPT	DT40 TDP1 no CPT	HepG2 tox	IL1B secr inh	TGFb SMAD3 inh
COc1ccc(Cn2nnc3c(C)n[nH]c(=O)c32)cc1	/	-2.0%	0.6%	0.5%	15.9	0.0%
Cc1c(N(C)S(=O)(=O)c2cccc(C(=O)NC(C)C)c2)c(=O)n(-c2ccccc2)n1C	0.2%	-20.2%	-12.4%	3.2%	13.9	-1.1%
CC1CN(CCOCCSc2ccccc2)CC(C)O1 (stereo not given)	5.5%	-14.2%	-29.4%	-12.6%	8.3	-2.3%
CN(C)S(=O)(=O)c1cc(NC(=O)CN2CCN(c3ccccc3F)CC2)ccc1Cl	-2.6%	?	20.6µM*	-11.9%	0.0	-18.9%
COc1nc(N)nc2c1ncn2C1OC(CO)CC1O (stereo not given)	/	1.03µM*	1.46µM*	-4.4%	0.0	-15.0%
O=C(Nc1ccc(Br)cn1)c1cnn2c1NC(=C1CC1)C=C2C(F)F	/	0.6%	-19.2%	-53.3%	/	16.4%
Clc1cccc(Nc2ncnc3ccc(Br)cc23)c1	2.5%	25.9µM*	?	-37.2%	-57.8*	?
Cc1cc(Br)c(Cl)cc1NC(=O)CN1C(=O)C2C3CC(c4ccccc4)C(C3)C2C1=O (stereo not given)	1.9%	?	?	-5.1%	?	?
COc1ccc2c(Cn3cnc4cc([N+](=O)[O-])ccc4c3=O)cc(=O)oc2c1	2.7%	5.17µM*	6.51µM*	-31.5%	1.2	-16.9%
COc1ccc(NC(=O)CN(C)C(=O)c2cccc(S(=O)(=O)N3CCN(Cc4ccccc4)CC3)c2)cc1	5.5%	18.4µM*	11.6µM*	-14.1%	-16.6	-12.6%
CCc1n(CC(O)COCc2ccccc2)c2ccccc2[n+]1C (stereo not given)	7.5%	?	?	1.1%	32.9	-16.4%
CCOc1ccc(CCNC(=O)c2cc3c(=O)oc4ccc(C)cc4c3s2)cc1OCC	4.6%	13µM*	?	-3.8%	/	?
COc1ccc(Cc2nnc(NC(=O)Nc3ccccc3)s2)cc1OC	/	-26.3%	?	-9.1%	79.3	?
Cc1cccc(S(=O)(=O)c2cn(C)c3cc(N4CCN(c5ccc(F)cc5)CC4)c(F)cc3c2=O)c1	-5.0%	-6.5%	-25.6%	-0.2%	/	24.3%
CCN(CC)C(=O)CSc1ncnc2c1cnn2Cc1ccccc1	4.2%	-28.1%	11.6µM*	-2.0%	-2.7	0.0%
COc1ccc2[nH]c(=O)c(C(c3nnnn3C(C)(C)C)N(Cc3ccco3)CC3CCCO3)cc2c1 (stereo not given)	-2.9%	-24.7%	-29.8%	-29.0%	-19.0	-20.3%
